# Rows were chosen to be rich in hits. Some 19% of all compounds tested hit in one or more screens of this group.
# HT1080 IDH1KD tx – toxicity to HT-1080 IDH1 knockdown cells (counter line); HT-1080 IDH1 knockdown viability, ATP luminescence, 48 h; Potency, µM (series often up to 46.1 µM), usual class: cytotoxic; 2% of 360,000 active; AID 686971
#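 HT-1080-IDH1KD cells (IDH1 knocked down), 750/well in RPMI with 5% FBS, treated with compound 48 h at 37 degrees C. Viability by CellTiter-Glo luminescence, normalised to DMSO and no-cell wells; concentration-response curves classed.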
# KB-3-1 tox – kills parental KB-3-1 adenocarcinoma cells; KB-3-1 viability, CellTiter-Glo ATP luminescence, 72 h; Potency, µM (series often up to 46.1 µM), most hits filed as cytotoxic; 1.4% of 400,000 active; also: nearly all actives have a fitted effect of over 60% in size
#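 Multi-concentration cytotoxicity screen in KB-3-1 cells grown in DMEM lacking phenol red with 10% FBS. After 72 h at 37 °C with compound, ATP-dependent luminescence was recorded.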
# HT1080-NT tox – kills 2HG-producing HT-1080-NT fibrosarcoma cells. HT-1080-NT fibrosarcoma viability, CellTiter-Glo ATP luminescence, 48 h. Potency, µM (doses to about 46.1 µM), usual class: cytotoxic. 1.6% of 360,000 active. AID 686970;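 also: NT is the 2HG producing partner of a matched IDH1 knockdown line; nearly all actives have a fitted effect of over 55% in size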
#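 HT-1080-NT fibrosarcoma cells (2HG-overproducing), 750 cells/well in RPMI with 5% FBS, dosed after 2 h and incubated 48 h at 37C. CellTiter-Glo luminescence normalized to DMSO and no-cell wells; concentration-response curves fitted and classed.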
# DT40 TDP1 CPT – DT40-hTDP1 cell growth loss with CPT; chicken DT40 Tdp1-/-;hTDP1 cells + 20 nM CPT, ATP luminescence, 48 h; Potency, µM (titrated, usually from 46.2 µM), usual class: inhibitors; 12% of 420,000 active; AID 686979; also: nearly all actives have a fitted effect of over 55% in size
#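 Chicken DT40 Tdp1-/- cells complemented with human TDP1, 400 cells/well, exposed to compounds plus 20 nM camptothecin for at least 48 h at 37 C; viability read as ATP content by CellTiter-Glo luminescence.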
# KB-V1 MDR tox – KB-V1 MDR subline cytotoxicity | KB-V1 MDR cells viability, CellTiter-Glo, 72 h | 3.4% of 400,000 active | Potency, µM (series often up to 46.1 µM), hits mostly cytotoxic; also: nearly all actives have a fitted effect of over 60% in size
#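 Compound-treated KB-V1 multidrug-resistant cells, 72 h, 37 degrees C; viability by CellTiter-Glo. Fitted qHTS curves give the values.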
# DT40 TDP1 no CPT – qHTS for Inhibitors of human tyrosyl-DNA phosphodiesterase 1 (TDP1): qHTS in cells in absence of CPT; DT40 Tdp1-/- hTDP1 cells, no CPT, ATP luminescence, 48 h; Potency, µM (doses to about 46.2 µM), usual class: inhibitors; 15% of 420,000 active; AID 686978, 2013; also: nearly all actives have a fitted effect of over 55% in size
#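 Chicken DT40 Tdp1-/- cells stably complemented with human TDP1 were seeded at 400 cells/well with DMSO in place of 20 nM camptothecin. After compound pinning, cells grew at least 48 hr at 37 °C; viability read by CellTiter-Glo luminescence.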
# A number is an active result; – = inactive; ? = inconclusive; · = not tested or not shown; ! = not active in a repeat. Calls follow the shape of the dose curve; as a rule, active = well fitted curve in the direction sought with a large enough effect; inconclusive = small, poorly fitted or top-dose-only effect, or another doubt; inactive = no such curve, though single readings can be large; an effect the other way counts as inactive or inconclusive.
SMILES,HT1080 IDH1KD tx,KB-3-1 tox,HT1080-NT tox,DT40 TDP1 CPT,KB-V1 MDR tox,DT40 TDP1 no CPT
CCC(C)NC(=O)c1ccc(CNS(=O)(=O)c2ccc3c(c2)C(C)(C)C(=O)N3C)cc1 (stereo unspecified),–,–,–,–,–,–
CCc1ccc(OCC(=O)NNC(=S)NC(=O)C2CC2)c(Br)c1,?,–,?,16.4µM,–,13µM
Nc1ccc(Oc2ccc([N+](=O)[O-])cc2[N+](=O)[O-])cc1,?,–,–,18µM,–,?
Cc1ccc2c(c1)C1(SC(C)C(=O)N1c1ccc(Cl)cc1)C(=O)N2 (stereo unspecified),–,–,–,6.51µM,?,4.11µM
O=S(=O)(c1ccccc1F)N1CCN(c2nc(-c3cccnc3)nc3ccccc23)CC1,–,–,–,?,?,21µM
N=c1oc2cc(O)ccc2cc1C(=O)Nc1ccc(F)cc1,–,?,–,?,–,?
COc1ccc(CCNC(=O)c2cc3c(=O)n4cccc(C)c4nc3n(Cc3ccco3)c2=N)cc1OC,–,–,–,?,–,26µM
CNc1c(N)c(=O)oc2ccccc12,–,–,–,–,–,–
CCOC(=O)c1c(C)[nH]c(N=Nc2ccccc2)c1C,?,–,?,?,?,23.1µM
CC1CCCC(NC(=S)Nc2ccc(SC(F)F)cc2)C1C (stereo unspecified),?,18µM,?,?,23µM,?
CC1(C(=O)NS(=O)(=O)c2ccccc2OC(F)(F)F)CCN1C(=O)c1ccccc1 (stereo unspecified),–,–,–,–,–,–
Cn1ccnc1SCC(=O)c1ccc([N+](=O)[O-])cc1,–,–,–,18µM,–,?
Cc1cccc(Cn2c(SCc3ccc(C(=O)NCc4cccs4)cc3)nc3cccnc32)c1,·,–,·,?,?,14.6µM
c1ccc(-c2onc(-c3ccco3)c2-c2ccc3[nH]ccc3c2)cc1,–,?,–,7.94µM,23.1µM!,?
CN(C(=O)CSc1nncn1C)C1CCCN(Cc2ccccc2F)C1 (stereo unspecified),–,–,–,–,–,–
CCN1C(=O)C2(c3ccccc31)c1c(oc3ccc(F)cc3c1=O)C(=O)N2CCCOC (stereo unspecified),·,–,·,?,–,–
C=CCn1c(-c2ccc(OC)c(OC)c2)n[nH]c1=S,–,?,–,–,16.4µM,–
CCOc1ccc(Cc2nccc3cc(OCC)c(OCC)cc23)cc1OCC,·,·,·,5.8µM,·,5.8µM
CCc1ccccc1Nc1nn2c(=O)c3ccc(C(=O)NCc4cccs4)cc3nc2s1,·,·,·,?,·,21µM
COc1ccc(NC(=O)CCOc2ccc(C)cc2)cc1S(=O)(=O)N1CCCCC1,–,?,–,?,–,?
CCOc1ccc(-c2nn(-c3ccccc3)cc2C2NC(=O)NC(C)=C2C(=O)OC(C)C)cc1C (stereo unspecified),·,–,·,?,–,?
O=C(NC1CCCCCC1)C(=S)N1CCOCC1,–,–,–,?,–,16.4µM
CCNc1nc2c(c(=O)n(C)c(=O)n2C)n1Cc1ccc(Cl)cc1,–,–,–,3.66µM,–,6.51µM
Cc1ccc(Cl)cc1NC(=O)C(NS(=O)(=O)c1cccc2nsnc12)c1ccccc1 (stereo unspecified),·,–,·,?,–,?
COc1ccccc1NC(=O)N(CCN1CCOCC1)Cc1cc2cc(C)cc(C)c2[nH]c1=O,–,–,–,–,–,–
COc1ccc2o/c(=N\O)c(C(=O)Nc3ccccc3OC)cc2c1,–,–,–,3.7µM,–,5.8µM
Cc1cc(C)cc(C(=O)Nc2c(C(=O)Nc3ccccc3F)oc3ccccc23)c1,·,–,·,?,–,–
CCOC(=O)Cc1csc(NC(=O)c2ccc(F)cc2)n1,–,–,–,?,–,–
O=C(Nc1ccc2c(c1)OCO2)N1CCN(C/C=C/c2ccccc2)CC1,–,–,–,–,21µM,–
